# TTR transcr act – increases transthyretin transcription; SH-SY5Y TTR promoter Gaussia luciferase, luminescence; 100% = recombinant luciferase protein wells; 92,000 tested, 1.3% active; activation, % at 16.7 µM;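 active = activation above the mean of all tested compounds plus 3 SD, cut at about 9.5% in these data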;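 also: cells exposed to compounds for one day before reading; 0% = median of all test compound wells on the plate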
# HuH7 TTR inh – counter-screen for TTR activators: TTR transcription inhibitors in HuH7 cells | shares compounds with TTR transcr act | HuH7 TTR promoter-Gaussia luciferase reporter, luminescence | inhibition, % at 16.7 µM | 1,100 tested, 4% active | AID 1117279;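 active = average inhibition above the solvent-only control wells' mean plus 3 SD, cut at about 15% in these data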;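 also: 0% = cells with DMSO only and 100% = cells with inhibitor control FD; inhibitors lower well luminescence so higher value means more inhibition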
# TTR up confirm – human TTR transcription activation, confirmation | shares compounds with TTR transcr act | SHSY5Y TTR promoter Gaussia luciferase, luminescence; 100% = purified Lucia enzyme wells, no cells | activation, % at 16.7 µM | 1,100 tested, under 10 active | AID 1117280;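 active = mean activation above a set limit taken from the earlier primary screen, cut at about 11% in these data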;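 also: 0% = DMSO-treated cells and 100% = recombinant Lucia luciferase without cells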
# An asterisk follows results filed as active. The sample as a whole holds a higher share of hits than the screen did.
SMILES,TTR transcr act,others
CC1(C)C=C2C(N(Cc3ccc4c(c3)OCO4)C(=N)N2C(=O)OCc2ccccc2)n2c(=O)n(-c3ccccc3)c(=O)n21 (centres undefined),1,
C[C@H]1C2CC(OC(=O)Nc3cccc(Cl)c3)C(C2)[C@H]2CCCCN21 (some centres undefined),-2,
c1nc(NCC2CCCOC2)c2cc(-c3ccc4c(c3)OCO4)ccc2n1 (centres undefined),0,
Cc1cccc(NC(=O)CSc2c3c(nc4ccccc24)CCC3)n1,1,
O=c1c2cc3cc4c(cc3nc2ncn1CCc1ccccc1)OCO4,0,
COc1ccc(CCC(=O)NNC(=O)Nc2ccc(C(C)C)cc2)cc1,-1,
O=C(N/N=C/c1ccc([N+](=O)[O-])o1)C(=O)Nc1ccc(C(=O)O)cc1,3,
CCCC[C@H]1C2CC(OC(=O)Nc3ccccc3Cl)C(C2)[C@H]2CCCCN21 (some centres undefined),0,
Cc1ccsc1C(=O)Nc1nnc(-c2ccco2)o1,16*,HuH7 TTR inh=0;TTR up confirm=0
N#Cc1ccc(NC(=O)OC2CC3CC2[C@H]2CCCCN2[C@H]3Cc2ccccc2)cc1 (some centres undefined),0,
NCCC(=O)Nc1ccc(Cl)cc1C(=O)c1ccc[nH]1,3,
Cc1ccccc1Nc1nc(-c2ccccc2)c(C(=O)Nc2cccnc2)s1,13*,HuH7 TTR inh=-13;TTR up confirm=-1
Cc1cc(C)c2c(N)c(C(=O)Nc3ccccc3Cl)sc2n1,12*,HuH7 TTR inh=-6;TTR up confirm=-1
CCC[C@H]1[C@@H](N)CC[C@@]23CCCN2C(=O)CCC[C@@H]13,2,
O=C(O)c1ccc(-n2nnnc2SCc2ccccc2F)cc1,0,
C/C(=N\NC(=O)c1c[nH]c2ccccc12)c1ccco1,2,
COC(=O)C[C@H]1CC[C@@H]2[C@H](COc3ccc(NC(=O)c4cccc(Cl)c4)cc3C(=O)N2C)O1,3,
O=C(Nc1ccccc1)c1ccn[nH]1,15*,HuH7 TTR inh=-9;TTR up confirm=-1
CCN1CCN(c2nc3ccccc3nc2NS(=O)(=O)c2ccc(NC(C)=O)cc2)CC1,12*,HuH7 TTR inh=-9;TTR up confirm=0
CC(=O)c1noc(C)c1C(=O)Nc1nccs1,-4,
COC(=O)CSC1=C(C#N)C(c2ccccc2F)CC(=O)N1 (centres undefined),-1,
CN(C)c1ccc(CC(=O)N2CCCC(c3cc(C(=O)Nc4ccccc4)no3)C2)cc1 (centres undefined),0,
O=c1[nH]c2cc3c(cc2cc1C(c1nnnn1Cc1ccccc1)N1CCCc2ccccc21)OCO3 (centres undefined),0,
O=C(NCc1ccccc1)C1CCN(c2nc(-c3ccc(Br)cc3)cs2)CC1,-1,
C[C@H]1[C@@H](OC(=O)Nc2ccccc2F)CC[C@@]23CCCN2C(=O)CCC[C@@H]13,2,
SMILES,TTR transcr act,others
C=CCN1C(=O)[C@H](CC(=O)N2CCN(C(=O)C3CC3)CC2)[C@@]2(C(=O)OCC)CCCC=C12,0,
Cc1cccc(NC(=O)OC2CC3CC2[C@H]2CCCCN2C3)c1 (some centres undefined),-1,
CCc1ccccc1NC(=O)C1CCCN1S(=O)(=O)c1ccc2c(c1)n(C)c(=O)c(=O)n2C (centres undefined),18*,HuH7 TTR inh=-15;TTR up confirm=0
Cc1c(S(=O)(=O)c2ccccn2)c(N)n(Cc2cccc(Cl)c2)c1C,-1,
O=[N+]([O-])c1ccc(Cn2ccc3ccc(-c4ccc5ccn(Cc6ccccc6)c5c4)cc32)cc1,2,
CCOc1ccc(/C=N/Nc2nc(C)cs2)c(O)c1,0,
COc1ccc(C(C)NC(=O)CCc2ccccc2)cc1 (centres undefined),0,
O=C(CNC(=O)c1ccccc1)NCC(c1ccco1)N1CCCC1 (centres undefined),13*,HuH7 TTR inh=-12;TTR up confirm=1
CCN1C(=O)N(c2cccc3ccccc23)C(C)=CC1(C)C,28*,HuH7 TTR inh=-6;TTR up confirm=-1
O=S1(=O)c2c(cccc2N2CCC[C@H]2CO)O[C@H]2CCN1C2,-1,
CC(C)Cc1nnc(NC(=O)CCN2C(=O)c3ccccc3C2=O)s1,0,
O=C(OCC#CCSc1nnc(-c2cccc3ccccc23)o1)c1csc2ccccc12,0,
O=C(Nc1ccccc1)c1cc(C2CCCN(C(=O)C3CC3)C2)on1 (centres undefined),10.0*,HuH7 TTR inh=-10;TTR up confirm=0
C=CCN1CC(COc2ccc(OC)cc2)OCCS1(=O)=O (centres undefined),1,
CC(C)CCNC(=O)CSc1nc2c(c(=O)[nH]1)CCC2,2,
Clc1ccccc1OCc1nc(-c2ccncc2)no1,-1,
O=c1c2cc3cc4c(cc3nc2ncn1Cc1cccnc1)OCO4,18*,HuH7 TTR inh=-10;TTR up confirm=2
C=CCN(C)C(C#CCCCC)c1ccccc1 (centres undefined),1,
COC(=O)[C@]12C[C@H](CC(=O)NCC3CCCCC3)C(=O)N(Cc3ccc(Cl)cc3Cl)C1=C[C@H](C1CCCC1)O[C@@H]2C,0,
Cn1nnnc1SCc1nc2ccccc2[nH]1,-1,
COC(=O)CSc1nnc(-c2ccc(OC)c(OC)c2)o1,3,
Cc1ccccc1NC(=O)C1CC(=O)N(Cc2ccccc2)C1 (centres undefined),0,
CC12CC3(C)CC(C)(C1)CC(C(=O)NC(=S)N1CCOCC1)(C2)C3,0,
CC(C)CNC(=O)OCc1cn(Cc2ccc(F)c(F)c2)nn1,5,
CCC(c1nnnn1Cc1ccco1)N(Cc1cc2cc(C)cc(C)c2[nH]c1=O)CC1CCCO1 (centres undefined),18*,HuH7 TTR inh=14;TTR up confirm=0
SMILES,TTR transcr act,others
CC(=O)c1ccc([C@H](O)[C@@H](C(=O)N(C)c2ccccc2)C2CC2)cc1,5,
CCOC(=O)C1CCN(C(=O)Cn2nc(C)n3nc(-c4ccc(OC)cc4)cc3c2=O)CC1,11*,HuH7 TTR inh=-6;TTR up confirm=-1
Cc1cc(C(=O)OCC(=O)Nc2cccc(S(=O)(=O)N3CCOCC3)c2)c(C)o1,0,
CCOC(=O)[C@]12CCCC=C1N(CCCOC)C(=O)[C@@H]2CC(=O)NCc1cccc2ccccc12,1,
CCCCN1CCS(=O)(=O)N(Cc2cn(Cc3cccc(Cl)c3)nn2)C(C(=O)OC)C1 (centres undefined),0,
O=C1CCCC2=C1C1(CCCC1)N=C(Nc1nc3cc(Br)ccc3o1)N2,0,
c1ccc(SCc2nc3ccccc3[nH]2)nc1,14*,HuH7 TTR inh=-23;TTR up confirm=1
Cc1ccc(C(=O)CNc2ccc(C)cc2C)cc1,5,
C[C@@H]1Cn2cnc(C(=O)NCC(=O)OC(C)(C)C)c2C(=O)N1,1,
O=C(NCc1cccc(C(F)(F)F)c1)c1csc([C@@H]2C[C@H](O)[C@@H](CO)O2)n1,-2,
Cn1c2ccccc2c2ncn(Cc3ccco3)c(=O)c21,-1,
